# Mtb FBA inh = inhibits M. tuberculosis FBA enzyme; purified M. tuberculosis FBA, fluorescence read-out; AID 588726; 360,000 compounds, 2.3% hits; P9WQA3; inhibition, % at 1 µM
# Rv3671c inh = Rv3671c (M. tuberculosis) protease inhibition; inhibition, % at 5.96 µM; 320,000 compounds, 0.048% hits; AID 2606; in the data active = inhibition above about 38%;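 note: extracellular domain of Rv3671c used as enzyme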
# GDH-TPI counter-1 = inhibits GDH-TPI coupling enzymes, artifact for Mtb FBA screen | GDH-TPI coupled enzyme counterscreen, NADH absorbance | 360,000 compounds, 1.2% hits | AID 588335 | inhibition, % at 4.8 µM; in the data active = inhibition above about 30%
# Mtb betalactam = beta-lactam sensitization of Mtb H37Rv; M. tuberculosis H37Rv growth with meropenem, percent inhibition; inhibition, % at 25 µM; 330,000 compounds, 0.27% hits; AID 434955; call rule not given here;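 note: growth measured after seven days incubation then overnight dye step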
# Mtb UGM inh = Mtb UDP-galactopyranose mutase inhibition. inhibition, % at 10 µM. 320,000 compounds, 0.06% hits. P9WIQ1. purified UGM, fluorescence polarization probe displacement; in the data active = inhibition above about 10%, passing the limit was not always enough; inconclusive = no clear call, values can overlap the other calls
# RecA splice inh = Mtb RecA intein splicing inhibition; P9WHJ3; cell-free RecA intein splicing, fluorescence; inhibition, % (no concentration beside the values); 290,000 compounds, 0.75% hits; AID 2221; in the data active = inhibition above about 30%; inconclusive = no clear call, values can overlap the other calls
# Mtb FBA inh conf = Mtb FBA inhibition, confirmed | inhibition, % at 1 µM | purified M. tuberculosis FBA, fluorescence read-out | shares compounds with Mtb FBA inh | 5,600 compounds, 78% hits
# GDH-TPI counter-2 = inhibits GDH-TPI coupling enzymes, flagging Mtb FBA hits | inhibition, % at 1 µM | 5,600 compounds, 81% hits | shares compounds with Mtb FBA inh | GDH-TPI coupled enzyme counterscreen, fluorescence | AID 652141; in the data active = inhibition above about 10%
# Numbers stand for hits; i = inactive; ? = inconclusive; nt = no result given; + = active, no number. A selection: hits, their analogues and other compounds. The true share with any hit is near 4%. Cut-off read from the data, not from the text of the source, unless noted: active = inhibition above about 27%; inactive = the rest.
SMILES,Mtb FBA inh,Rv3671c inh,GDH-TPI counter-1,Mtb betalactam,Mtb UGM inh,RecA splice inh,Mtb FBA inh conf,GDH-TPI counter-2
CC(C)CCNC(=O)COc1ccc2c(c1)C(=O)CC(C)(C)O2,49.9,i,i,i,i,i,+,+
COc1ccc2c(C)c(CC(=O)N3C[C@H]4C[C@@H](C3)c3cccc(=O)n3C4)c(=O)oc2c1,111,i,i,i,i,i,146,104
CCCc1cc(=O)oc2cc(C)cc(OCC(=O)N3C[C@H]4C[C@@H](C3)c3cccc(=O)n3C4)c12,42,nt,i,nt,nt,nt,167,127
COc1ccc(N2CCN(c3nc4c(C)cccn4c(=O)c3/C=C(\C#N)C(N)=O)CC2)cc1,32.4,i,i,i,i,i,i,i
CCOC(=O)c1cc2c(s1)-c1c(C)cccc1OC2,82,i,i,i,i,i,i,17
CC(=O)Nc1nnc(-c2ccccn2)o1,31,i,i,i,i,i,+,153
Cc1nn(CCc2nn[nH]n2)c2nc(-c3ccccc3)cc(C(F)(F)F)c12,40,i,i,i,i,i,+,164
CCCn1nc2cc(C(=O)NCc3ccc(C)cc3)ccc2c1OC,58.5,i,i,i,i,i,44.8,35.1
Cn1cc(-c2cccc(Cl)c2)cc(C#N)c1=O,43.6,i,i,i,i,i,61.6,42.5
COc1ccc(/C=C/C(=O)Nc2ccc3nc4n(c(=O)c3c2)CCCC4)cc1,i,i,i,i,i,i,nt,nt
COc1ccc(-c2cc3cc(OC)c(OC)cc3cn2)cc1,88.9,i,i,i,i,nt,45.4,33.2
CCc1nccn1S(=O)(=O)c1ccc2ccc(C)cc2c1,i,i,i,i,i,i,nt,nt
CCOC(=O)C(=O)C1=CN(Cc2ccccc2)C=C(C#N)C1,29,i,i,i,i,i,98,70
COc1cccc(NC(=O)NNC(=O)COc2ccc3ccccc3c2)c1,36.6,i,i,i,i,i,+,+
CCC(=O)N/N=C/c1ccc(-c2ccc([N+](=O)[O-])cc2)o1,i,i,i,i,i,i,nt,nt
CCN1CCCC1CNC(=O)c1[nH]c2ccc(OC)cc2c1C (configuration not stated),45.0,i,i,i,i,i,+,+
COCCNC(=O)C(=O)NCC1CCCN1S(=O)(=O)c1cccs1 (configuration not stated),i,nt,i,nt,nt,nt,nt,nt
Nc1cc(-c2cccc([N+](=O)[O-])c2)[nH]n1,i,i,i,i,i,i,nt,nt
Cc1c(C)c2c(OCC(=O)NCC(C)C)cc3c(c2oc1=O)CCC(C)(C)O3,57,nt,i,i,i,i,+,190
Cc1cccn2c(=O)c3cc(S(=O)(=O)c4ccccc4)c(=N)n(Cc4ccc(F)cc4)c3nc12,i,i,i,i,i,i,nt,nt
COc1ccc(COCC(O)CN2CCCC(C(F)(F)F)C2)cc1 (configuration not stated),i,i,i,i,i,i,nt,nt
CC(=O)NN1C(=O)c2ccccc2NC1c1ccoc1 (configuration not stated),35.0,i,i,i,i,i,38.1,18.5
CSCC[C@H](NC(=O)C1CCN(S(=O)(=O)c2ccc(C)cc2C)CC1)c1nc2ccccc2[nH]1,i,i,i,i,i,nt,nt,nt
Cc1ccc(Nc2nc(N)nc(N)c2N=O)cc1C,i,nt,nt,nt,nt,nt,nt,nt
O=C(O)c1ccc(Nc2nc3ccccc3nc2NS(=O)(=O)c2ccc(F)cc2)cc1,46,i,33,i,i,i,+,156
SMILES,Mtb FBA inh,Rv3671c inh,GDH-TPI counter-1,Mtb betalactam,Mtb UGM inh,RecA splice inh,Mtb FBA inh conf,GDH-TPI counter-2
Cc1ccc(NS(=O)(=O)c2ccc(Br)cc2)nc1,28.4,i,i,i,i,i,+,+
CN(C)c1ccc(/C=C(\C#N)C(=O)NCc2ccco2)cc1,nt,i,nt,i,nt,i,nt,nt
COC(=O)c1ccc(C(=O)OC)c(N)c1,nt,i,nt,i,i,i,nt,nt
CC(C)C1NC(C(=O)O)Cc2c1[nH]c1ccccc21 (configuration not stated),45,i,i,i,i,i,164,142
Cc1cc(C)c(C2=CSC3=NS(=O)(=O)CCN23)c(C)c1,i,i,i,i,i,i,nt,nt
Cc1ccc(NC(=S)NC(=O)C2CC2)c(C)c1,i,i,i,i,i,nt,nt,nt
CCCCS(=O)(=O)CC(COc1ccccc1)OC(=O)c1ccccc1 (configuration not stated),i,i,i,i,i,i,nt,nt
CC(C)Cn1c(N)c(C(=O)NCCN2CCOCC2)c2nc3ccccc3nc21,110,i,i,i,i,i,77,73
O=C(Nc1ccc(Br)cc1Cl)Nn1cnnc1,i,i,i,i,i,i,nt,nt
COc1ccccc1C(=O)NCCC(=O)NCCOc1ccc(C)cc1,i,nt,i,nt,nt,nt,nt,nt
N#C/C(=C\c1ccccn1)c1ccccn1,i,i,i,i,i,i,nt,nt
NC(=O)C1(N2CCCCC2)CCN(C(=O)Nc2ccccc2C(F)(F)F)CC1,nt,i,nt,i,i,i,nt,nt
O=[N+]([O-])c1ccc(Nc2ccccn2)c([N+](=O)[O-])c1,i,i,i,i,i,i,nt,nt
c1ccc(-c2nnsc2-c2ncc[nH]2)cc1,i,i,i,i,i,i,nt,nt
O=C(NCCCN=C1NS(=O)(=O)c2ccccc21)c1ccc(S(=O)(=O)N2CCCCC2)cc1,i,i,i,i,i,i,nt,nt
COc1ccc(-c2cc3nc(NCCCN(C)C)n(C)c(=O)c3s2)cc1OC,46.8,nt,i,nt,nt,nt,128.7,86.3
CC1CCN(CC(O)COc2cccc(F)c2)CC1 (configuration not stated),i,i,i,i,i,i,nt,nt
COc1cc(/C=C(/C#N)c2nc3ccccc3[nH]2)ccc1OCc1ccc(C(=O)O)o1,i,i,i,i,i,i,nt,nt
O=c1oc(Nc2ccccc2Cl)nc2ccccc12,i,nt,i,nt,nt,i,nt,nt
OCCCCc1nccc2c1[nH]c1ccccc12,69,i,i,i,i,i,+,186
CCCCN(C(=O)c1ccc(C#N)cc1)c1c(N)n(CCC)c(=O)[nH]c1=O,i,i,i,i,i,i,nt,nt
CCOC(=O)CSc1nc(C)c2cc(OC)ccc2n1,49,i,i,i,i,i,64,36
CN1CCN(c2cc(-c3cccc(C(=O)O)c3)nc3ccnn23)CC1,30,nt,i,nt,nt,nt,55,46

# Assay outcomes as filed in PubChem.
